Source: PubChem BioAssay (NCATS)
Non-standard residues stand in square brackets, D forms with d. Residues, ends and D or L forms follow the SMILES beside them. *: point of attachment. Nva = CCC[C@H](N)C(=O)O; Cbz = O=C(OCc1ccccc1)*

Assays:
[1] = qHTS profiling of the MIPE4 collection as inhibitors of Plasmodium falciparum (3D7) proliferation (AID 743344);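 note: scaled between DMSO vehicle wells and 0.29 µM artemisinin as full inhibition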; conditions: P. falciparum 3D7 in erythrocytes, SYBR Green DNA fluorescence, 72 h; at 28.5 µM unless noted
Outline: (§1)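 Parasite DNA was quantified by SYBR Green I fluorescence (ex 485, em 535 nm) after overnight lysis in saponin/Triton buffer at room temperature. Cultures at 0.3% parasitemia and 2.5% hematocrit were first exposed to compound for 72 h at 37 C; signals were normalised to artemisinin (0.29 uM) and vehicle wells.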

[2] = qHTS profiling of the MIPE4 collection as inhibitors of Plasmodium falciparum (DD2) proliferation (AID 743345); conditions: P. falciparum Dd2 in erythrocytes, SYBR Green DNA, 72 h; at 28.5 µM unless noted
Outline: as §1

[3] = qHTS profiling of the MIPE4 collection as inhibitors of Plasmodium falciparum (DD2) proliferation (Rep 2) (AID 743346); conditions: P. falciparum Dd2 in erythrocytes, SYBR Green DNA, 72 h; at 28.5 µM unless noted
Outline: as §1

[4] = qHTS profiling of the MIPE4 collection as inhibitors of Plasmodium falciparum (HB3) proliferation (AID 743347);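 note: plate controls were DMSO vehicle wells for no effect and artemisinin wells for full effect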; conditions: P. falciparum HB3 in erythrocytes, SYBR Green DNA, 72 h; at 28.5 µM unless noted
Outline: as §1

[5] = High-throughput drug toxicity screening in the BPDCN cell line Gen2.2 (AID 1224824); conditions: Gen2.2 BPDCN cells; at 45.8 µM (top of the series) unless noted;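 note: cells exposed to compounds for 48 h before reading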
Outline: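 Gen2.2 cells, 500 per well in phenol red-free RPMI with 10% FBS, exposed to compounds 48 h at 37 C, 5% CO2; viability by CellTiter-Glo luminescence. Percent activity scaled to DMSO (100%) and 9.2 uM bortezomib final (0%).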

Structure (SMILES)	parasite growth, % of DMSO control [1]	parasite growth remaining, % of DMSO control (lower = more inhibition) [2]	parasite growth, % of control (lower = inhibition) [3]	growth, % of control [4]	cell viability, % of control (lower = more cytotoxic) [5]
CC(=O)O[C@@]12CO[C@H]1C[C@H](O)[C@@]1(C)C(=O)[C@H](O)C3=C(C)[C@@H](OC(=O)C(O)[C@@H](NC(=O)OC(C)(C)C)c4ccccc4)C[C@@](O)([C@@H](OC(=O)c4ccccc4)[C@@H]21)C3(C)C (stereo not given in full)	5.89%	18.8%	30.4%	4.16%	22.4%
CCCc1nc(C(C)(C)O)c(C(=O)O)n1Cc1ccc(-c2ccccc2-c2nn[nH]n2)cc1	87.7%	93.7%	84.2%	61.6%	110%
CC(=O)OCC(=O)[C@@]12N=C(C)O[C@H]1C[C@H]1[C@@H]3CCC4=CC(=O)C=C[C@]4(C)[C@@H]3[C@@H](O)C[C@@]12C	89.5%	90%	68.3%	84%	94.7%
CCCCCN=C(N)NN=Cc1c[nH]c2ccc(OC)cc12	7.63%	7.01%	22.5%	6.26%	38.7%
O=C(O)C[C@H](O)C[C@H](O)C=Cc1c(C2CC2)nc2ccccc2c1-c1ccc(F)cc1	94%	92.7%	67%	86.6%	4.71%
NC[C@H]1O[C@H](O[C@H]2[C@@H](O)[C@@H](O[C@H]3O[C@H](CO)[C@@H](O)[C@H](N)[C@@H]3O)[C@H](N)C[C@@H]2N)[C@H](N)C[C@H]1O	97.7%	92.9%	78%	88.3%	200%
COc1cc(C(C)C)c(Oc2cnc(NC(CO)CO)nc2N)cc1I	82.2%	86.9%	60.9%	97.9%	294%
CCCCCCCCCCCCCCCC(=O)OC[C@@H](NC(=O)C(Cl)Cl)[C@H](O)c1ccc([N+](=O)[O-])cc1	101%	95.4%	135%	112%	132%
Oc1ccc([C@@H]2Oc3ccc(O)cc3[C@@H]3CCC[C@@H]32)cc1	43.6%	90.8%	47%	81.1%	90.8%
O=C(NNC(=O)c1ccc(CNS(=O)(=O)c2ccc(F)c(Cl)c2)cc1)c1ccccc1	371%	87.9%	100%	588%	143%
C[C@H](CCC(=O)O)[C@H]1CCC2C3C[C@H](O)[C@@H]4C[C@H](O)CC[C@]4(C)C3CC[C@@]21C (stereo not given in full)	79.8%	102%	88.7%	103%	130%
N#CC(=Cc1ccc(O)c(O)c1)C(=O)NCc1ccccc1	42.9%	87.2%	51.8%	48.1%	70.4%
CNC(=O)Nc1ccc(-c2nc(N3CC4CCC(C3)O4)c3cnn(C4CCC5(CC4)OCCO5)c3n2)cc1	5.91%	7.38%	8.34%	3.02%	17.6%
c1cc(CN2CCCNCCNCCCNCC2)ccc1CN1CCCNCCNCCCNCC1	91.4%	96.2%	74%	88.5%	133%
CC(C)C[C@H](NC(=O)CNC(=O)c1cc(Cl)ccc1Cl)B1OC(=O)CC(CC(=O)O)(C(=O)O)O1 (stereo not given in full)	4.74%	7.15%	7.43%	8.02%	4.85%
CC(=O)O[C@]1(C(C)=O)CC[C@H]2[C@@H]3C=C(C)C4=CC(=O)CC[C@]4(C)[C@@H]3CC[C@@]21C	23.2%	73.4%	18.8%	10.6%	5.55%
CC1=C(C(=O)Nc2cc3cn[nH]c3cc2F)C(c2ccc(Cl)cc2F)N=C(c2ccnc(Cl)c2)N1 (stereo not given)	13.2%	36.2%	21.1%	10.9%	4.15%
CC(Cc1ccc(O)c(O)c1)(NN)C(=O)O (stereo not given)	54.5%	15.4%	75.5%	54.9%	108%
O=C(CCCCCCC(=O)Nc1cccnc1)NO	5.14%	7.37%	7.99%	4.47%	20.5%
CC1(C)[C@H](O[C@H]2O[C@H](C(=O)O)[C@@H](O)[C@H](O)[C@H]2O[C@@H]2O[C@H](C(=O)O)[C@@H](O)[C@H](O)[C@H]2O)CC[C@@]2(C)[C@H]1CC[C@]1(C)[C@H]2C(=O)C=C2[C@H]3C[C@@](C)(C(=O)O)CC[C@]3(C)CC[C@]21C	99.2%	97.4%	85.7%	109%	153%
Cn1cc(C=CC(=O)c2cccc(F)c2)cc1C=CC(=O)NO	69.1%	90.9%	56.3%	99.1%	7.04%
CNC(=O)c1ccc(Nc2cc(Nc3ccccc3S(=O)(=O)C(C)C)c3cc[nH]c3n2)nc1	4.82%	11.9%	12.7%	2.73%	19.7%
CN(C)c1ccc(C(=O)NCCCCCCC(=O)NO)cc1	5.09%	7.09%	8.85%	2.69%	15.8%
C[C@@H]1[C@H](C)CC[C@]2(C(=O)O)CC[C@]3(C)C(=CC[C@@H]4[C@@]5(C)C[C@@H](O)[C@H](O)[C@@](C)(CO)[C@H]5CC[C@]43C)[C@@H]12	68.7%	90.5%	52.5%	43.6%	106%
CCNC(=O)c1cc2c(-c3cc(OCCN4CCCC4)c(Cl)cc3Cl)nc(N)nc2s1	10.8%	9.23%	25.1%	5.43%	13.8%
Cn1cc(CNCC2CCN(c3ncc(C(=O)NO)cn3)CC2)c2ccccc21	4.76%	7.34%	8.03%	7.88%	12.7%
CC(=O)OCC(=O)[C@@]1(O)CC[C@H]2[C@@H]3CCC4=CC(=O)CC[C@]4(C)[C@@H]3C(=O)C[C@@]21C	68.4%	93.2%	122%	96.5%	108%

Structure (SMILES)	parasite growth, % of DMSO control [1]	parasite growth remaining, % of DMSO control (lower = more inhibition) [2]	parasite growth, % of control (lower = inhibition) [3]	growth, % of control [4]	cell viability, % of control (lower = more cytotoxic) [5]
CCc1cnn2c(NCc3ccc[n+]([O-])c3)cc(N3CCCC[C@@H]3CCO)nc12	14.9%	14%	12.6%	8.08%	4.38%
CC(C)(C)c1nc2c3cc[nH]c(=O)c3c3cc(F)ccc3c2[nH]1	59.4%	94.4%	62%	58.6%	20.2%
Cc1ccc(-n2[nH]c(C)c(N=Nc3cccc(-c4cccc(C(=O)O)c4)c3O)c2=O)cc1C	57%	92.5%	72.1%	72.9%	180%
COc1ccc(C[C@@H](C)[C@@H](C)Cc2ccc(OC)c(OC)c2)cc1OC	62.3%	87.5%	60.3%	30.9%	6.99%
CN1CCCN(C(=O)c2cccc(-c3ccc(C=C4C(=O)Nc5ccc(Cl)cc54)o3)c2)CC1	3.74%	5.68%	6.52%	4.36%	9.19%
C[C@H](NC(=O)[C@@H](O)c1cc(F)cc(F)c1)C(=O)N[C@@H]1C(=O)N(C)c2ccccc2-c2ccccc21	11%	12.1%	27.7%	8.44%	165%
O=C1CSC(=O)N1C(CCc1ccncc1)COc1ccc(-c2cccc([N+](=O)[O-])c2)cc1 (stereo not given)	17.8%	49.4%	32.8%	4.69%	188%
CC(=O)NC(CS)C(=O)O (stereo not given)	101%	97.9%	118%	60.7%	87%
CCC[C@@H](C=O)NC(=O)[C@H](CC(C)C)NC(=O)[C@H](CC(C)C)NC(=O)OCc1ccccc1 (Cbz-Leu-Leu-[Nva]-aldehyde)	4.86%	6.49%	7.93%	3.3%	10.9%
Cc1cnc(Nc2ccc(CN3CCOCC3)cc2)nc1Nc1cccc(S(=O)(=O)NC(C)(C)C)c1	4.59%	8.36%	16.8%	4.53%	1.99%
CCOC(=O)[C@H](CCc1ccccc1)N[C@@H](C)C(=O)N1[C@@H](C(=O)O)C[C@H]2CCC[C@@H]21	8.54%	9.73%	14.6%	4.34%	7.77%
Cc1ccccc1C(=O)Nc1ccc(C(=O)N2CCCC(O)c3cc(Cl)ccc32)c(C)c1 (stereo not given)	22.8%	75.6%	46%	24.6%	129%
Cc1cc(-c2nnc3n2CCCCC3)c(C)n1-c1ccccc1	23%	36.9%	26.6%	16.4%	229%
CN(C)CC[C@H](c1ccc(Cl)cc1)c1ccccn1	94.7%	57%	36.2%	95.2%	120%
COC(=O)C=CC(=O)OC	76.2%	97.5%	71.3%	96.5%	35.4%
C#C[C@]1(O)CC[C@@H]2[C@@H]3CCC4=CC(=O)CC[C@@H]4[C@H]3CC[C@@]21CC	28%	79.2%	51.5%	61.1%	146%
CC(=O)O[C@H]1C[C@@H]2CC[C@H]3[C@H]4C[C@H]([N+]5(C)CCCCC5)[C@@H](OC(C)=O)[C@@]4(C)CC[C@@H]3[C@@]2(C)C[C@H]1N1CCCCC1	40.5%	64%	37.1%	71.6%	216%
N#Cc1cc(NC(=O)Nc2nnc(-c3ccncc3)s2)ccc1-c1cn[nH]c1	45.1%	101%	74.6%	41.3%	92.3%
O=C(O)[C@H](CC(=O)N1C[C@@H]2CCCC[C@H]2C1)Cc1ccccc1	71.6%	103%	69.7%	57.9%	133%
C=CC1=C(C(=O)O)N2C(=O)[C@@H](NC(=O)C(=NO)c3csc(N)n3)[C@H]2SC1	92.8%	95.1%	103%	68.4%	116%
Oc1cc(-c2nc(-c3ccccc3)[nH]c2-c2ccncc2)ccc1Cl	5.77%	9.67%	8.42%	3.61%	3.91%
O=c1[nH]c(=O)n([C@H]2C[C@@H](O)[C@@H](CO)O2)cc1F	183%	79.8%	58.8%	138%	74.8%
O=C(Nc1cccc(Nc2ncc(Br)c(NCCc3cnc[nH]3)n2)c1)N1CCCC1	7.42%	13.6%	17.4%	3.84%	15.3%
O=S(=O)(O)CCSSCCS(=O)(=O)O	79.5%	89%	69.9%	76%	33.7%
COC1=C2C[C@@H](C)C[C@H](OC)[C@@H](O)[C@@H](C)C=C(C)[C@H](OC(N)=O)[C@@H](OC)C=CC=C(C)C(=O)NC(=CC1=O)C2=O	5.43%	5.64%	11.9%	3.98%	3.44%
CCN(CC)CCNC(=O)c1c(C)[nH]c(C=C2C(=O)Nc3ccc(F)cc32)c1C	4.82% [at 57.5 µM]	7.72% [at 57.5 µM]	16% [at 57.5 µM]	5.65% [at 57.5 µM]	7.6% [at 92.2 µM]
